According to PubChem BioAssay (Tox21):
Inconclusive results are not listed. Calls of active or inactive are those of the source. Unless noted, the call rests on the fitted dose curve; in most records, active means well fitted curve in the direction sought with a large enough effect in the repeat runs; inconclusive means weak or mixed curves; inactive means no such curve, though single readings can be large; an effect the other way counts as inactive or inconclusive.

Columns and labels:
[1] = target: Retinoic acid receptor RXR-alpha (Homo sapiens) (UniProt P19793); test: qHTS assay to identify small molecule agonists of the RXR signaling pathway (AID 1159527; calls by dose curve; further: nearly all actives have a fitted effect of over 35% in size)
Sequence of Retinoic acid receptor RXR-alpha (Homo sapiens) (P19793 whole entry, looked up): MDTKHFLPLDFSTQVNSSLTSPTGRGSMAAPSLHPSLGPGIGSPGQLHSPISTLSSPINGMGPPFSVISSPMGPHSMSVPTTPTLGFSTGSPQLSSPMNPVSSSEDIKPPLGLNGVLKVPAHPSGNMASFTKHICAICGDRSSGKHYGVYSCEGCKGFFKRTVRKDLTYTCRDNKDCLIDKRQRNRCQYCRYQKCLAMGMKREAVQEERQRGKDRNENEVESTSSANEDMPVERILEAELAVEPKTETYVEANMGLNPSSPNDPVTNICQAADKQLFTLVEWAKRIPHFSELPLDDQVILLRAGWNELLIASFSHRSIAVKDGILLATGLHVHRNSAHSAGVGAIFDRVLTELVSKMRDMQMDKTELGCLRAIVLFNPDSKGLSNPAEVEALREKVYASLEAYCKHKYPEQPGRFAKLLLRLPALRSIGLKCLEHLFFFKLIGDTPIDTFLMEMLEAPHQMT
In short: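 Read-out: beta-lactamase FRET ratio (405 nm excitation, 460 and 530 nm emission) after 2 hr substrate loading at room temperature. Cells were RXR-alpha-UAS-bla HEK 293T treated with compounds for 16 hr in 2% charcoal-stripped FBS medium.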

[2] = qHTS assay to identify small molecule agonists of the RXR signaling pathway - cell viability counter screen (AID 1159529); further: series mostly up to about 77 µM; nearly all actives have a fitted effect of over 50% in size
In short: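 HEK 293T RXRa-bla cells, 2% CS-FBS; 5 h settle; cpd 16 h 37 C, 5% CO2; CellTiter-Glo 30 min RT, luminescence. Tetraoctyl ammonium bromide as positive control.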

[3] = qHTS assay to identify small molecule antagonists of the retinoid acid receptor (RAR) signaling pathway - cell viability counter screen (AID 1159551); further: nearly all actives have a fitted effect of over 35% in size
In short: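 C3RL4 RARE-luciferase cells, 1,000/well, incubated overnight, then dosed with compound plus 1 uM retinol (final). After 6 hr at 37 C, viability read by CellTiter-Glo ATP luminescence following 30 min at room temperature.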

[4] = qHTS assay to identify small molecule antagonists of the retinoic acid receptor (RAR) signaling pathway (AID 1159552; further: nearly all actives have a fitted effect of over 50% in size)
In short: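 Cells of the C3RL4 line were seeded, incubated overnight, then dosed with compounds in DMSO followed immediately by retinol (1 uM final). Six hours later luciferase detection reagent went in; signal was measured after 30 min at RT.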

[5] = qHTS assay to identify small molecule agonists of the retinoic acid receptor (RAR) signaling pathway (AID 1159553)
In short: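 C3RL4 RARE-luciferase cells were seeded at 1,000/well and grown overnight at 37 C, then exposed to compounds for 6 hr at 37 C, 5% CO2. Luciferase reagent was added and luminescence was read after 30 min at room temperature.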

[6] = target: Luciferin 4-monooxygenase (Photinus pyralis) (UniProt P08659); test: qHTS assay to identify small molecule inhibitors of firefly luciferase (AID 1224835); further: nearly all actives have a fitted effect of over 25% in size; further: potency means the concentration at half of the fitted maximal effect
Sequence of Luciferin 4-monooxygenase (Photinus pyralis) (P08659 whole entry, looked up): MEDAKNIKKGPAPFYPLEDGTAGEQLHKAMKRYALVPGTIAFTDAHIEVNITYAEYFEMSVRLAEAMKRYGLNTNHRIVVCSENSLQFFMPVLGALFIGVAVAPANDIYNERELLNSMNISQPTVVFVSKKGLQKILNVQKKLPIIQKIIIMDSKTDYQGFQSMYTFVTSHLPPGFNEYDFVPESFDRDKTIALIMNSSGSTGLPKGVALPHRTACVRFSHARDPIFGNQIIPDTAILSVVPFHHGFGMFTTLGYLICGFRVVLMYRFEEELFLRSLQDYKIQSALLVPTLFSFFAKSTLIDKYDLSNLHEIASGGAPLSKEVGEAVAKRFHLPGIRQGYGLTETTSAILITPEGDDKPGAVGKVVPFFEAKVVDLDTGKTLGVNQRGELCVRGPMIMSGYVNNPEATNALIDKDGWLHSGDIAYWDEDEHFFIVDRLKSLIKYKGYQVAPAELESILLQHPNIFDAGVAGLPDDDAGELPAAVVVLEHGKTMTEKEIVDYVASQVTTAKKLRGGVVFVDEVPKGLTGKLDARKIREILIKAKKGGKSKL
In short: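 Biochemical qHTS: compounds run as interplate titrations against purified firefly enzyme, with D-luciferin and ATP each at its KM concentration. Light output recorded by CCD imaging.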

[7] = qHTS assay to identify small molecule agonists of the constitutive androstane receptor (CAR) signaling pathway - cell viability counter screen (AID 1224836); further: series mostly up to about 92 µM; nearly all actives have a fitted effect of over 45% in size
In short: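 HepG2-CYP2B6-hCAR, 2500 cells/well, 4 h pre-incubation; cpd 15 conc + PK11195 0.75 uM final; 23 h, 37 C/5% CO2; CellTiter-Fluor, fluorescence.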

[8] = qHTS assay to identify small molecule antagonists of the constitutive androstane receptor (CAR) signaling pathway - cell viability counter screen (AID 1224837); further: series mostly up to about 92 µM; nearly all actives have a fitted effect of over 45% in size
In short: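 HepG2 cells stably carrying hCAR and CYP2B6-2.2kb reporter, stimulated with 50 nM CITCO and compounds at 15 concentrations for 23 h at 37 C. Viability measured by CellTiter-Fluor fluorescence.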

[9] = qHTS assay to identify small molecule antagonists of the estrogen related receptor signaling pathway with the pleiotropic PPARgamma coactivator (PGC) from Tox21 10K library - cell viability counter screen (AID 1224840; active means well fitted cell-killing curve with a large enough effect in the repeat runs, not every such curve was filed as active; further: nearly all actives have a fitted effect of over 40% in size)
In short: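 PGC/ERR cells (2,000/well) plated 6 h, then compound-treated for 17.5 h at 37 C. Viability measured by CellTiter-Fluor fluorescence after 30 min at 37 C, multiplexed with the pathway assay.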

[10] = qHTS assay to identify small molecule antagonists of the estrogen related receptor signaling pathway with the pleiotropic PPARgamma coactivator (PGC) from Tox21 10K library (AID 1224841; call rule not given here; further: series mostly up to about 92 µM; actives are mostly falling curves and most rising ones were filed inactive; nearly all actives have a fitted effect of over 50% in size)
In short: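 PGC/ERR cell line, 2,000 cells/well, pre-incubated 6 hours at 37 C, then exposed to compounds for 18 hours at 37 C; luciferase read with One-Glo luminescence after 30 min at room temperature.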

[11] = qHTS assay to identify small molecule agonists of the estrogen related receptor signaling pathway with the pleiotropic PPARgamma coactivator (PGC) from Tox21 10K library (AID 1224842); further: nearly all actives have a fitted effect of over 15% in size
In short: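 PGC/ERR reporter cell line, 2,000 cells per well, incubated 6 h at 37 C before 23 nL compound in DMSO was added. After 18 h at 37 C, One-Glo luminescence read following 30 min at room temperature.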

[12] = qHTS assay to identify small molecule antagonists of the estrogen related receptor (ERR) signaling pathway - cell viability counter screen (AID 1224818); further: series mostly up to about 46 µM
In short: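 ERR cells, 2,000 per well, compound added after 6 h and incubated 17.5 h at 37 C. Viability read by CellTiter-Fluor fluorescence after a further 30 min at 37 C.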

[13] = qHTS assay to identify small molecule antagonists of the estrogen related receptor signaling pathway with the pleiotropic PPARgamma coactivator (PGC) cell viability counter screen (AID 1224822; further: series mostly up to about 46 µM)
In short: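 PGC/ERR cells rested 6 h, then compound-treated 17.5 h at 37 C. CellTiter-Fluor added for 30 min at 37 C, viability measured by fluorescence intensity.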

[14] = qHTS assay to identify small molecule antagonists of the estrogen related receptor (ERR) signaling pathway from Tox21 library - cell viability counter screen (AID 1224834); further: nearly all actives have a fitted effect of over 30% in size
In short: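 ERR reporter cells, 2,000 per well, rested 6 h, then exposed to compound in DMSO for 17.5 hours at 37 C. Viability read as fluorescence after 30 min with CellTiter-Fluor.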

[15] = target: Nuclear receptor subfamily 1 group I member 3 (Homo sapiens) (UniProt Q14994); test: qHTS assay to identify small molecule antagonists of the constitutive androstane receptor (CAR) signaling pathway (AID 1224838); further: nearly all actives have a fitted effect of over 40% in size; further: potency means the concentration at half of the fitted maximal effect
Sequence of Nuclear receptor subfamily 1 group I member 3 (Homo sapiens) (Q14994 whole entry, looked up): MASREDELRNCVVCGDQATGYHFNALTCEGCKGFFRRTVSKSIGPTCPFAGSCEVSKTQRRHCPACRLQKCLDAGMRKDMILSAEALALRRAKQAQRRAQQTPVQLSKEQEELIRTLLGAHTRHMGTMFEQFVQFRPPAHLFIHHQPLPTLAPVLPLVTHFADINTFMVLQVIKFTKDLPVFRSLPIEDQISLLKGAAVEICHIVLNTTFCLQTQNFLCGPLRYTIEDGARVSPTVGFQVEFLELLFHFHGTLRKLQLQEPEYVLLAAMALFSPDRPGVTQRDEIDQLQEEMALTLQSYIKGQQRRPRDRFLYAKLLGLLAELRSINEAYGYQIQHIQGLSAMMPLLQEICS
In short: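 HepG2 cells stably carrying hCAR and a CYP2B6-2.2kb luciferase reporter, seeded 4 hrs before compound (15 concentrations). Stimulated with 50 nM CITCO for 24 hr at 37 C. ONE-Glo luminescence read after 30 min at room temperature.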

[16] = target: Nuclear receptor subfamily 1 group I member 3 (Homo sapiens) (UniProt Q14994); test: qHTS assay to identify small molecule agonists of the constitutive androstane receptor (CAR) signaling pathway (AID 1224839); further: series mostly up to about 92 µM; nearly all actives have a fitted effect of over 15% in size
In short: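 HepG2-CYP2B6-hCAR cells, 2500/well, 4 h pre-incubation; compounds 15 conc.; PK11195 0.75 uM final; 24 h, 37 C/5% CO2; ONE-Glo luciferase read.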

[17] = qHTS assay to identify small molecule antagonists of the estrogen related receptor (ERR) signaling pathway (AID 1224819;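 further: luminescence from an ERR-driven luciferase reporter measured with One-Glo reagent; series mostly up to about 46 µM; nearly all actives have a fitted effect of over 50% in size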)
In short: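 ERR reporter cell line (NTP) plated at 2,000 cells/well, settled 6 h at 37C/5% CO2, then exposed to LOPAC compounds for 18 h at 37C. One-Glo luciferase luminescence read after 30 min at room temperature.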

[18] = qHTS assay to identify small molecule agonists of the estrogen related receptor (ERR) signaling pathway (AID 1224820)
In short: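 ERR reporter cell line (from NTP), 2,000 cells/well, incubated 6 h before compound addition, then 18 h at 37 C. Luminescence measured 30 min after One-Glo reagent at room temperature.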

[19] = test system: estrogen-related receptor alpha (ERRalpha) with PGC-1alpha coactivator, human; test: qHTS assay to identify small molecule antagonists of the estrogen related receptor signaling pathway with the pleiotropic PPARgamma coactivator (PGC) (AID 1224821; calls by dose curve)
In short: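 PGC/ERR reporter cell line, plated 6 h before compound addition, then exposed 18 h at 37 °C. Luciferase activity read by luminescence 30 min after One-Glo addition; decrease indicates antagonism.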

[20] = qHTS assay to identify small molecule agonists of the estrogen related receptor signaling pathway with the pleiotropic PPARgamma coactivator (PGC) (AID 1224823)
In short: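 PGC/ERR reporter cells seeded 6 h, then exposed to compounds (23 nL in DMSO) for 18 h at 37 C. One-Glo luciferase luminescence read after 30 min at room temperature.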

Measured: Potency

CCCCC(=O)O[C@]1(C(=O)CO)[C@H](C)C[C@H]2[C@@H]3CCC4=CC(=O)C=C[C@]4(C)[C@@]3(F)[C@@H](O)C[C@@]21C
inactive: [1] | [2] | [3] | [4] | [5] | [6] | [7] | [8] | [9] | [10] | [11]

CC(=O)Oc1cc(C(C)C)c(OCCN(C)C)cc1C
inactive: [1] | [2] | [3] | [12] | [13] | [14] | [6] | [8] | [15] | [9]

NS(=O)(=O)c1cc(-c2nn[nH]n2)c(NCc2cccs2)cc1Cl
active: [15] 23.7 µM
inactive: [1] | [2] | [3] | [5] | [6] | [8] | [16] | [9]

CC(C)C(=O)OC/C=C/c1ccccc1
inactive: [1] | [2] | [3] | [7] | [8] | [15] | [9] | [10] | [11]
active: [6] 71 µM

O=Cc1ccc(F)c(Br)c1
inactive: [1] | [2] | [14] | [6] | [7] | [8] | [15] | [16] | [9]

C[C@]12CCC(=O)C=C1CC[C@@H]1[C@@H]2CC[C@@]2(C)[C@H]1CC[C@]2(O)C(=O)CO
not listed: [1] | [15] | [16]
inactive: all other assays above

CN1CCC[C@@H]1Cc1c[nH]c2ccc(CCS(=O)(=O)c3ccccc3)cc12
not listed: [2] | [4] | [5] | [10] | [11] | [19] | [20]
inactive: all other assays above

CCCCNc1ccc(C(=O)OCCN(CC)CC)cc1
inactive: [1] | [14] | [6] | [7] | [8] | [15] | [9] | [10] | [11]

CC(C)NCC(O)COc1ccc(CCOCC2CC2)cc1 (centres undefined)
inactive: [2] | [3] | [4] | [5] | [12] | [13] | [7] | [8] | [15] | [16] | [9]
